Results from PubChem BioAssay (NCATS).
Inconclusive results are not listed. A call without a number means that no potency is given here. Calls of active or inactive are those of the source. Unless noted, the call rests on the fitted dose curve; in most records, active means well fitted curve in the direction sought with a large enough effect; inconclusive means small, poorly fitted or top-dose-only effect, or another doubt; inactive means no such curve, though single readings can be large; an effect the other way counts as inactive or inconclusive.

Tests used:
[1] = qHTS Assay for Identification of Small Molecule Antagonists for Thrombopoietin (TPO) Signaling Pathway (AID 918); conditions: TPO-dependent cell signaling reporter, antagonist mode; further: potency means the concentration at half of the fitted maximal effect; nearly all actives have a fitted effect of over 60% in size
Method in brief: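 Antagonist mode at EC50 TPO (26 pM) in IL-3-free medium; murine Ba/F3 cells with human TPO receptor and GPIIb-promoter luciferase, 24 hrs at 37 C before luminescent detection.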

[2] = qHTS for differential inhibitors of proliferation of Plasmodium falciparum line GB4 (AID 1816); conditions: Potency: Plasmodium falciparum GB4 proliferation inhibition; series mostly up to 28.7 µM;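 further: potency means the concentration at half of the fitted maximal effect; parasite growth measured after 72 h incubation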
[3] = molecular target: Bile acid receptor (Homo sapiens) (UniProt Q96RI1); experiment: qHTS assay for small molecule agonists of farnesoid X receptor signaling (AID 588527; calls by dose curve); conditions: HEK293T FXR-UAS-bla, beta-lactamase ratio, 16 h; activation: stronger effect = higher value
Sequence of Bile acid receptor (Homo sapiens) (Q96RI1 whole entry, looked up): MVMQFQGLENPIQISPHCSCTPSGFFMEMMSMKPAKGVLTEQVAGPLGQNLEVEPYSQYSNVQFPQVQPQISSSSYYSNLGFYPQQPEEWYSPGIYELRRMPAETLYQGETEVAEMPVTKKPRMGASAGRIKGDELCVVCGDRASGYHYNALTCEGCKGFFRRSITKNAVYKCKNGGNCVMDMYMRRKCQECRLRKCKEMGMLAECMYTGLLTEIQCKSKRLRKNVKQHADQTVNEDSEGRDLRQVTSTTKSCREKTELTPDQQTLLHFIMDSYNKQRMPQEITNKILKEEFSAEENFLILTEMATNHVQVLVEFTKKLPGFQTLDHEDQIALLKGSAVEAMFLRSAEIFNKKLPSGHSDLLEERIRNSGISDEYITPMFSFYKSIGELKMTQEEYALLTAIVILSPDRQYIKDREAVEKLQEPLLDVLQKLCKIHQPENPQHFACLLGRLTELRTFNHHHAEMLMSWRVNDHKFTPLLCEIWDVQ
Method in brief: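 FXR-UAS-bla HEK293T cells (10% dialyzed FBS) preincubated 5-7 h at 37 C, then compounds at up to 92 uM for 16 h at 37 C. CCF4 beta-lactamase read-out after 2 h RT. Normalized to chenodeoxycholic acid (100 uM) and DMSO; Hill fit gave EC50 and efficacy.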

[4] = molecular target: Glucocorticoid receptor (Homo sapiens) (UniProt P04150); experiment: qHTS assay for small molecule antagonists of glucocorticoid receptor signaling (AID 588533; active means well fitted inhibition curve with a large enough effect in the signal ratio, with a control signal flat, not every such curve was filed as active; the % refers to the signal ratio;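 further: cells stimulated with 2 nM dexamethasone as agonist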); conditions: HeLa MMTV-bla, GRE beta-lactamase ratio, antagonist mode, 18 h; series mostly up to 76.8 µM
Sequence of Glucocorticoid receptor (Homo sapiens) (P04150 whole entry, looked up): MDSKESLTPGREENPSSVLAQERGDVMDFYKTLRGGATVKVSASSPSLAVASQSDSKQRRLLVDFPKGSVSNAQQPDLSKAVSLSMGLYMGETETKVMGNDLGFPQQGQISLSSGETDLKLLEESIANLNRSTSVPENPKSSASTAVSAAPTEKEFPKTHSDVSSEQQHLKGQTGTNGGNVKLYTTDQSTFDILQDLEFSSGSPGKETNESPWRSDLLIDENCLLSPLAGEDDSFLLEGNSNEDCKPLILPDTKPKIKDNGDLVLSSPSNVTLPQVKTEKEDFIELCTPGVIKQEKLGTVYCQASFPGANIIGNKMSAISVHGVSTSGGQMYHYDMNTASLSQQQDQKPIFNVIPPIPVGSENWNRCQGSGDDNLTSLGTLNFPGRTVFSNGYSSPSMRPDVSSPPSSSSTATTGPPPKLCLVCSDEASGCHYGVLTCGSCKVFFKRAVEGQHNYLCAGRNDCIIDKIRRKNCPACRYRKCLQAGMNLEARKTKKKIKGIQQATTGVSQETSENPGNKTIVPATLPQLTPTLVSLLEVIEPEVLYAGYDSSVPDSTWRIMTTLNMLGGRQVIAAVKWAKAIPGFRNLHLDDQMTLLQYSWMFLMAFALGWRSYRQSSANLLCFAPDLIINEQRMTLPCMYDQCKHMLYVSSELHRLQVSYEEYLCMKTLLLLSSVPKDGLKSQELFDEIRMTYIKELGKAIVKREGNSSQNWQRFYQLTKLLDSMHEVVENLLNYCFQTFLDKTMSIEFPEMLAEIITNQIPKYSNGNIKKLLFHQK
Method in brief: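 Antagonist-mode qHTS: compound titrations added to GRE-bla HeLa cells, then dexamethasone 2 nM final; 18 h, 37 C. CCF4 FRET fluorescence normalized to dexamethasone and DMSO; IC50 from Hill fit.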

[5] = molecular target: Peroxisome proliferator-activated receptor gamma (Homo sapiens) (UniProt P37231); experiment: qHTS assay for small molecule agonists of peroxisome proliferator-activated receptor gamma signaling (AID 588536; active means well fitted curve in the direction sought with a large enough effect in the signal ratio, with a control signal flat, not every such curve was filed as active; the % refers to the signal ratio); conditions: HEK293 PPARg-UAS-bla, beta-lactamase ratio, 16 h, percent of rosiglitazone response, DMSO as zero; series mostly up to 76.7 µM
Sequence of Peroxisome proliferator-activated receptor gamma (Homo sapiens) (P37231 whole entry, looked up): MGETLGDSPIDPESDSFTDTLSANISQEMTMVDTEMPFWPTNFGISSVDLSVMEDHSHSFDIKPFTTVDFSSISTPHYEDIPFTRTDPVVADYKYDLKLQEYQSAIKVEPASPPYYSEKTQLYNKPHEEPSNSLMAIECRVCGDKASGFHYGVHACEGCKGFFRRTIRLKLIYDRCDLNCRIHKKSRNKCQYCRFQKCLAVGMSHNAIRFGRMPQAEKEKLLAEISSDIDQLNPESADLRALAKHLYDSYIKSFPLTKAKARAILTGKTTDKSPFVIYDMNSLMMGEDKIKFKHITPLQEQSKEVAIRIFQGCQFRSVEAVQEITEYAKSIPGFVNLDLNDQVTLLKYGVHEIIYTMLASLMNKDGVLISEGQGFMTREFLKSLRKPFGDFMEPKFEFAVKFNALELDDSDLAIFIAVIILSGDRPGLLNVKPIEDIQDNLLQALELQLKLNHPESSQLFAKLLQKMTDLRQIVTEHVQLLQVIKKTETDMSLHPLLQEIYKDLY
Method in brief: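 Cells were plated and held 6–6.5 h at 37 C, then compounds were added as a titration series. After a further 16 h, CCF4 dye was loaded for 2 h at room temperature and emission at 460/530 nm recorded.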

[6] = qHTS assay for small molecule agonists of retinoid X receptor alpha signaling (AID 588544; calls by dose curve); conditions: HEK293T RXRa-UAS-bla, beta-lactamase reporter, 18 h; 530 nm emission
[7] = molecular target: Retinoic acid receptor RXR-alpha (Homo sapiens) (UniProt P19793); experiment: as above; conditions: HEK293T RXRa-UAS-bla, beta-lactamase reporter, 18 h; series mostly up to 76.7 µM
Sequence of Retinoic acid receptor RXR-alpha (Homo sapiens) (P19793 whole entry, looked up): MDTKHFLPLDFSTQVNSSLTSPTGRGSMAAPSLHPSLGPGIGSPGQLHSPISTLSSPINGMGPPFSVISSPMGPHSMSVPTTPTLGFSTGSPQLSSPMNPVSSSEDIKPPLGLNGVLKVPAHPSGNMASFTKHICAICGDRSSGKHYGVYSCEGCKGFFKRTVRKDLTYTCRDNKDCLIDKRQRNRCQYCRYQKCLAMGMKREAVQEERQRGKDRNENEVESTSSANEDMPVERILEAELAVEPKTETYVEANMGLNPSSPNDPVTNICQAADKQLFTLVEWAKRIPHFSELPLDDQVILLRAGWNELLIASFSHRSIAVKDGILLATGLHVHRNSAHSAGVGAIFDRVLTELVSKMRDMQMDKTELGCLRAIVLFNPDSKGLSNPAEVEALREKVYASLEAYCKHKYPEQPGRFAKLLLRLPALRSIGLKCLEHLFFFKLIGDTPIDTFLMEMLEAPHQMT

[8] = molecular target: Retinoic acid receptor RXR-alpha (Homo sapiens) (UniProt P19793); experiment: qHTS assay for small molecule antagonists of retinoid X receptor alpha signaling (AID 588546; active means well fitted inhibition curve with a large enough effect in the signal ratio, with a control signal flat, not every such curve was filed as active; the % refers to the signal ratio;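 further: cells stimulated with 9-cis-retinoic acid as agonist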); conditions: HEK293T RXRa-UAS-bla, beta-lactamase ratio, antagonist mode
Method in brief: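 Beta-lactamase reporter inhibition, read as CCF4 fluorescence ratio (ex 405, em 460/530 nm) after 2 h at RT. HEK293T UAS-bla cells, 2500/well, were stimulated with 9-cis-RA at 500 or 100 nM final alongside test compound for 18 h at 37 C.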

[9] = Confirmation and Secondary Assay for Modulators of Hemoglobin Beta Chain Splicing at IVS2 654 locus (AID 910); conditions: HeLa EGFP-654 splicing reporter, GFP fluorescence, 48 h; series mostly up to 46.1 µM;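 further: per-well total GFP intensity by laser scanning cytometry after 2-day treatment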
Method in brief: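 HeLa cells stably carrying EGFP interrupted by mutant beta-globin IVS2-654 intron (CMV-driven) were treated with compound for 2 days at 37C; corrected splicing was scored as total peak GFP intensity per well (488 nm excitation, 500-520 nm emission).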

[10] = Confirmation and Secondary Assay for Modulators of Hemoglobin Beta Chain Splicing at IVS2 705 locus (AID 930); conditions: HeLa EGFP-705 splicing reporter, GFP fluorescence, 48 h; series mostly up to 46.1 µM;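 further: HeLa cells stably expressing the EGFP-705 splicing reporter; GFP fluorescence per well restored by corrected splicing of the IVS2-705 intron in EGFP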
Method in brief: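 Secondary splice-site specificity test uses HeLa expressing CMV-driven EGFP interrupted by IVS2-705; cells were treated 2 days at 37C with 500 nM antisense PNA as positive control.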

DIV14 = experiment: qHTS profiling for inhibitors of Plasmodium falciparum proliferation (AID 504749); further: nearly all actives have a fitted effect of over 60% in size; further: potency means the concentration at half of the fitted maximal effect; conditions: P. falciparum in erythrocytes, SYBR Green DNA, 72 h; series mostly up to 28.7 µM
Method in brief: (§1)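 Fluorescence of SYBR Green-bound parasite DNA, read at 485/535 nm, served as the growth measure. Infected erythrocytes were cultured with compound 72 h; artemisinin (0.29 uM) and DMSO wells defined the normalization range.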

DIV17 = experiment: as above; conditions: P. falciparum in erythrocytes, SYBR Green DNA, 72 h; series mostly up to 28.7 µM
Method in brief: as §1

ICS = experiment: as above; conditions: P. falciparum in erythrocytes, SYBR Green DNA, 72 h; series mostly up to 28.7 µM
Method in brief: as §1

PC26 = experiment: as above; conditions: P. falciparum in erythrocytes, SYBR Green DNA, 72 h; series mostly up to 28.7 µM
Method in brief: as §1

[11] = qHTS for differential inhibitors of proliferation of Plasmodium falciparum line 3D7 (AID 1876);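 further: parasite growth measured after three days of culture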; conditions: P. falciparum 3D7 proliferation inhibition; series mostly up to 28.7 µM
[12] = molecular target: RecQ-like DNA helicase BLM (Homo sapiens) (UniProt P54132); experiment: qHTS Validation Assay for Inhibitors of Bloom's syndrome helicase (BLM) (AID 2364); conditions: BLM helicase DNA unwinding, fluorescence, in vitro; series mostly up to 57.1 µM
Sequence of RecQ-like DNA helicase BLM (Homo sapiens) (P54132 whole entry, looked up): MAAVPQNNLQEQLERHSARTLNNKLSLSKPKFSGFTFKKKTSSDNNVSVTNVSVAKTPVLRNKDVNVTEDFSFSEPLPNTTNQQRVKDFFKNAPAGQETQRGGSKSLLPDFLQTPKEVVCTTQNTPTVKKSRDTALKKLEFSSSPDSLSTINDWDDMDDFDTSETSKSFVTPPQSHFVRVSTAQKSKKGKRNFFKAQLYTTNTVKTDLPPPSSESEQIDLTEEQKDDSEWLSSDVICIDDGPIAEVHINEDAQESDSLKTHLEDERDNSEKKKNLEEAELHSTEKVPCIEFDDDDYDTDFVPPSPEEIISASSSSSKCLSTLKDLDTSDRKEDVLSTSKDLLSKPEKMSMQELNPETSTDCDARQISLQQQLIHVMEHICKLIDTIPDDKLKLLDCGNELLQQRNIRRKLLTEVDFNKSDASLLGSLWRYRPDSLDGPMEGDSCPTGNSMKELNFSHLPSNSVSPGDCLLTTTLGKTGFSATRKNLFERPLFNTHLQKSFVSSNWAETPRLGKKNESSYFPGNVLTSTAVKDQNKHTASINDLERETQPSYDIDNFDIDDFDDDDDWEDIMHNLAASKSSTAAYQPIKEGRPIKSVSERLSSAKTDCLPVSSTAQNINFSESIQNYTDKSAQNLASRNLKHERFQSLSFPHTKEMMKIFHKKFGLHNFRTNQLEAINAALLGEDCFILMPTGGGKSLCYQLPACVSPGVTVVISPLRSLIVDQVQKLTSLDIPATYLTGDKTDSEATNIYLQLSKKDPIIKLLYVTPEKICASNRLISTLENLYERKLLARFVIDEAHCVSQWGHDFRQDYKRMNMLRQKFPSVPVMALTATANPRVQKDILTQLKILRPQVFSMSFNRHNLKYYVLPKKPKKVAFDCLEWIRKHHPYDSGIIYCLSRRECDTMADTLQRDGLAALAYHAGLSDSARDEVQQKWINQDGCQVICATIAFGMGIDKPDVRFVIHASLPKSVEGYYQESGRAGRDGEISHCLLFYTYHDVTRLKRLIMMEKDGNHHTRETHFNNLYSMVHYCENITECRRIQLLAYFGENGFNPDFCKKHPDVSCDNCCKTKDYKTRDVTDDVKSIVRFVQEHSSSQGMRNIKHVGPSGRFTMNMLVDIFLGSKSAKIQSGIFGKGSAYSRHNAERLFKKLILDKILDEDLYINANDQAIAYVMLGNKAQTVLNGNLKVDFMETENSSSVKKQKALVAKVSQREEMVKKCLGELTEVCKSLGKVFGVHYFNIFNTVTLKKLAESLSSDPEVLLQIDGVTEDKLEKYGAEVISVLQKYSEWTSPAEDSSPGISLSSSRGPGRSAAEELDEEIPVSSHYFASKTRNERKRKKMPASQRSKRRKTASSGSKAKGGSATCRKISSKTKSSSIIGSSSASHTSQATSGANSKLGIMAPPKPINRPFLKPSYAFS
Method in brief: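 BLM 50 nM in 25 mM Tris-HCl pH 8.0, 5 mM NaCl, 2 mM MgCl2, 1 mM DTT, 0.01% Tween-20, 2.5 ug/ml poly(dI-dC); 15 min cpd preinc, RT. Start: 200 nM forked DNA + 2 mM ATP (final). TAMRA read, 2 reads 2 h apart.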

[13] = Primary qHTS for Huh7 cytotoxicity: counterscreen for inhibitors of MERS-S pseudotyped particle cell entry (AID 1479147; calls by dose curve); conditions: cell viability read-out; series mostly up to 57.1 µM
[14] = Primary qHTS for Vero E6 cytotoxicity: counterscreen for inhibitors of SARS-S pseudo-typed particle cell entry (AID 1479150; calls by dose curve); conditions: cell viability; series mostly up to 57.1 µM
[15] = Cytotoxicity counterscreen for inhibitors of SARS-CoV-2 cell entry (AID 1645845; calls by dose curve; further: nearly all actives have a fitted effect of over 50% in size); conditions: cell viability (SARS-CoV-2 entry assay cells); series mostly up to 57.1 µM
Method in brief: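 After a 15 min room-temperature ATPLite 1step step, luminescence reflected ATP remaining in HEK293-ACE2 cells exposed to compound for 1 h plus 48 h at 37 C, with percent activity set by cell and no-cell controls.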

[16] = Confirmatory qHTS for small molecule stabilizers of the endoplasmic reticulum resident proteome: Secreted ER Calcium Modulated Protein (SERCaMP) assay (AID 1508628); conditions: SERCaMP secreted luciferase ER calcium/proteostasis reporter; series mostly up to 76.3 µM; further: nearly all actives have a fitted effect of over 40% in size; further: potency means the concentration at half of the fitted maximal effect
Method in brief: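 GLuc-SERCaMP-expressing SH-SY5Y cells, pretreated 16 h with compound, are challenged with thapsigargin to empty ER calcium stores; after 4 h, coelenterazine is added directly to the medium and luminescence is imaged.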

## CN1[C@@H]2CC[C@H]1CC(O[C@@H](c1ccccc1)c1ccc(Cl)cc1)C2 (some centres not stated)
[1]
  Potency: 12.6 µM (active)

## COc1ccc(-n2nc(C(F)(F)F)cc2-c2ccc(Cl)cc2)cc1
[2]
  Potency: 11.2 µM (active)

## Cc1ccc2cc3c(ccc4ccccc43)c3c2c1CC3
[3]
  activation: 2.18% (inactive)
[4]
  Potency: inactive
[5]
  outcome: inactive
[6]
  max response: 0.698%
[7]
  outcome: inactive
[8]
  max response: -30.8% (inactive)

## O=C(O)c1ccccc1-c1c2cc(Br)c(=O)cc-2oc2[c]([Hg])c(O)c(Br)cc12
[9]
  Potency: inactive
[10]
  outcome: inactive
DIV14
  Potency: inactive
DIV17
  Potency: inactive
ICS
  Potency: inactive
PC26
  Potency: inactive

## CC(C)[C@@]1(NC(=O)[C@H]2CC3c4cccc5[nH]cc(c45)C[C@H]3N(C)C2)O[C@@]2(O)C3CCCN3C(=O)[C@@H](Cc3ccccc3)N2C1=O (some centres not stated)
DIV14
  Potency: 0.953 µM (active)
DIV17
  Potency: 0.849 µM (active)
ICS
  Potency: 0.447 µM (active)
PC26
  Potency: 1.51 µM (active)

## COc1ccc2[nH]cc(CCN(C)C)c2c1
[11]
  Potency: inactive
[12]
  Potency: inactive

## CCc1ccc(Cc2ccc3c(c2)[C@]2(OC3)O[C@H](CO)[C@@H](O)[C@H](O)[C@H]2O)cc1
[13]
  outcome: inactive
[14]
  outcome: inactive
[15]
  Potency: inactive

## Cc1nnc2n1-c1sc(Br)cc1C(c1ccccc1Cl)=NC2
[13]
  outcome: inactive
[14]
  outcome: inactive
[15]
  Potency: inactive

## CN1C(=O)CCS(=O)(=O)[C@H]1c1ccc(Cl)cc1
[9]
  Potency: inactive
[10]
  outcome: inactive

## CCC(Sc1ccccc1)C(=O)OC1CC2CCC(C1)N2C (configuration not stated)
[16]
  Potency: 5.62 µM (active)

## CN1CCN(c2ccc3ccccc3n2)CC1
[11]
  Potency: inactive
[12]
  Potency: inactive
[16]
  Potency: inactive
